From PubChem BioAssay (Tox21)
Records with an inconclusive call do not appear. Where a call stands in place of a potency, no number is given. The source made the active and inactive calls. Calls come from the whole dose curve; as a rule, active = well fitted cell-killing curve with a large enough effect in the repeat runs; inconclusive = weak or mixed curves, or effect the other way; inactive = flat fitted curve, though single readings scatter.

Assay: qHTS RealTime-Glo MT Cell Viability Assay in HEK293 cells - 16 hour (AID 1224872); note: top concentration of the series differs between compounds; nearly all actives have a fitted effect of over 50% in size
Details: RealTime-Glo luminescence; series mostly up to 76.8 µM
Source text: National Center for Advancing Translational Sciences [NCATS]
NIH Chemical Genomics Center [NCGC]
U.S. Environmental Protection Agency [EPA]
National Institutes of Environmental Health Sciences [NIEHS]
National Toxicology Program [NTP]
U.S. Food and Drug Administration [FDA]
Measure of cell viability is critical in the cell-base assay. Analysis of cell viability is necessary for the characterization of cell responses to cytotoxic drugs and environmental stress. A RealTime-Glo MT Cell Viability Assay to monitor cell viability in real time of continues cell culture during 40 hours of compound treatment was used to screen Tox21 10K library compounds in Hek293 cells. The RealTime-Glo MT Cell Viability Assay is a nonlytic, homogeneous, bioluminescent method to measure cell viability in real time using a simple, plate-based method. The assay involves adding NanoLuc luciferase and a cell-permeant prosubstrate to cells in culture. Viable cells reduce the proprietary prosubstrate to generate a substrate for NanoLuc luciferase. This substrate diffuses from cells into the surrounding culture medium, where it is rapidly used by the NanoLuc Enzyme to produce a luminescent signal. The signal correlates with the number of viable cells, making the assay well suited for cytotoxicity studies.
Tox21 Assay Protocol Summary:
The mixture of Hek293 cell suspension and reagents were dispensed at 600cells/6 ul/well in 1536-well tissue culture treated black solid bottom plates using a Multidrop dispenser. After the assay plates were incubated at a 37 C/5% CO2 incubator for 5 hours, 23 nL of compounds dissolved in DMSO, positive and negative controls was transferred to the assay plate by a pintool work station. The plates were incubated at 37 C for 40 hours. The luminescence intensity were measured at 0h, 8h, 16h, 24h, 32h and 40h time points using ViewLux plate reader during compound treatment.

Compound | Potency | activity change, negative = cytotoxicity
CCOC(=O)CCC(C)=O | inactive | 
N[C@H](C(=O)O)c1ccc(O)cc1 |  | 4.17% [at 15.8 µM] (inactive)
CCCCOCCOCCOCc1cc2c(cc1CCC)OCO2 | inactive | 
CN(C(=O)c1c(O)c2ccccc2n(C)c1=O)c1ccccc1 | inactive | 
CC(=O)Nc1ccc(S(N)(=O)=O)cc1 | inactive | 
C=CCCCCCCCCC=O | inactive | 
NS(=O)(=O)c1cc2c(cc1Cl)NC(C1CC3C=CC1C3)NS2(=O)=O (stereo not given) | inactive | 
NC(=O)COCCN1CCN(C(c2ccccc2)c2ccc(Cl)cc2)CC1 (stereo not given) | inactive | 
Cc1ccc(C#N)cc1 | inactive | 
COc1c(N2C[C@@H]3CCCN[C@@H]3C2)c(F)cc2c(=O)c(C(=O)O)cn(C3CC3)c12 | inactive | 
CC(C)CCCC(C)N (stereo not given) | inactive | 
CCOc1ccc(C(=O)OCCN(CC)CC)cc1 | inactive | 
C=C(C)C(=O)OCCCCCCCC(C)C | inactive | 
COCCc1ccc(OCC(O)CNC(C)C)cc1 (stereo not given) | inactive | 
CCCCCCCCCCCCCC=O |  | 1.71% [at 6.97 µM] (inactive)
N[C@@H](C(=O)N[C@@H]1C(=O)N2C(C(=O)O)=C(Cl)CS[C@H]12)c1ccccc1 |  | 12.8% [at 6.97 µM] (inactive)
N=C(N)c1ccc2cc(OC(=O)c3ccc(N=C(N)N)cc3)ccc2c1 | inactive | 
NC(=O)c1cn(Cc2c(F)cccc2F)nn1 | inactive | 
C=C[Si](OC(=C)C)(OC(=C)C)OC(=C)C | inactive | 
OC[C@]1(O)OC[C@@H](O)[C@H](O)[C@@H]1O | inactive | 

Compound | Potency | activity change, negative = cytotoxicity
CN1CCN(c2cc3c(cc2F)c(=O)c(C(=O)O)cn3-c2ccc(F)cc2)CC1 | inactive | 
CC(C)NC(=O)NC(C)C | inactive | 
O=C(O)CNC(=O)c1ccc([N+](=O)[O-])cc1 | inactive | 
NCCCNCCSP(=O)(O)O |  | 0.443% [at 6.97 µM] (inactive)
CCOC(=O)[C@H](CCc1ccccc1)N[C@@H](C)C(=O)N1[C@H](C(=O)O)C[C@@H]2CCC[C@@H]21 | inactive | 
CN1CCC(=C2c3ccccc3CC(=O)c3sccc32)CC1 | inactive | 
COC(=O)c1ccc(C)cc1C1=NC(C)(C(C)C)C(=O)N1 (stereo not given) | inactive | 
CCS(=O)(=O)c1ccc(OC)c(C(=O)OC)c1 | inactive | 
CCSC(=O)N(CC(C)C)CC(C)C | inactive | 
Cc1nc2c([nH]1)c(=O)n(C)c(=O)n2Cc1ccco1 | inactive | 
O=c1[nH]c(=O)n([C@H]2C[C@H](O)[C@@H](CO)O2)cc1I | inactive | 
C[C@](N)(Cc1ccc(O)cc1)C(=O)O |  | 1.36% [at 6.97 µM] (inactive)
COc1ccc2c(c1)c(CC(=O)OCC(=O)O)c(C)n2C(=O)c1ccc(Cl)cc1 | inactive | 
Cc1cnc(NS(=O)(=O)c2ccc(N)cc2)nc1 | inactive | 
ClC(Cl)(Br)Br | inactive | 
NS(=O)(=O)c1cc(C(=O)O)cc(N2CCCC2)c1Oc1ccccc1 | inactive | 
Cn1cc(S(C)=O)c(=O)c2ccc(F)cc21 (stereo not given) | inactive | 
c1ccc(CC2=NCCN2)cc1 | inactive | 
COC(=O)c1cc(C(=O)OC)cc(S(=O)(=O)O)c1 | inactive | 
O=C1NC(=O)[C@@]2(CCOc3ccc(F)cc32)N1 | inactive | 
